Screens as filed in PubChem BioAssay.
In the library only some 3.2% were active in any assay of this set; here they are far more common.
TRb-SRC2 inh = disrupts binding of human TR beta to SRC2; P10828; TRbeta-SRC2 peptide binding, fluorescence polarization; receptor liganded with 1 µM T3; Potency, µM (highest dose often 106 µM), for inactives: at the top dose activity change, negative = inhibition, hits mostly inhibitors; hit rate 0.065% among 280,000;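 note: plate controls were bound peptide for no effect and peptide without receptor for full effect; nearly all actives have a fitted effect of over 50% in size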
Target sequence (P10828 whole entry, looked up): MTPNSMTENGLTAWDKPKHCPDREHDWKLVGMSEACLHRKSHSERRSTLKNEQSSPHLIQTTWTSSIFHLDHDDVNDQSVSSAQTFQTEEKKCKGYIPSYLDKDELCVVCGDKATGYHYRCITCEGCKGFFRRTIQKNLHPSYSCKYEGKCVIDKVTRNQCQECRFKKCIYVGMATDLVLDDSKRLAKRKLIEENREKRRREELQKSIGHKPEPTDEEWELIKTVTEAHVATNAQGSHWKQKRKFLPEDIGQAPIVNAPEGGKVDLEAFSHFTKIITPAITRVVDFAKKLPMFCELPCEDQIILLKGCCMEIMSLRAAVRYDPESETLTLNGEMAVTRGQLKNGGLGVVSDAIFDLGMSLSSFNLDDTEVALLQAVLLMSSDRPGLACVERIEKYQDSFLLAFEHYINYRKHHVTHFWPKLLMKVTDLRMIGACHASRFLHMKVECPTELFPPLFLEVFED
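Assay buffer: 20 mM Tris-HCl, 100 mM NaCl, 10% glycerol, 1 mM EDTA, 0.01% NP-40, 1 mM DTT, 1 uM T3, 5% DMSO; TRb LBD 0.6 uM, Texas Red SRC2 20 nM; FP after 5 hr.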
TR SRC2 fluor cs = Texas Red fluorescence interference in TRb-SRC2 counter-screen; hit rate 0.29% among 280,000; TRb/SRC2 Texas Red total fluorescence interference; Potency, µM (doses to about 106 µM), without a hit: at the highest dose fluorescence change, negative = quenching; active = well fitted curve in either direction with a large enough effect; inconclusive = small, poorly fitted or top-dose-only effect
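Human TRβ ligand-binding domain (0.6 uM) and Texas Red SRC2 peptide (20 nM) in Tris buffer with 1 uM T3 and 5% DMSO were incubated with pinned compound for 5 hr at ambient temperature. Total fluorescence was computed as S + 2P (555/632 nm).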
Tau fluor counter = counter-screen for tau fibril formation inhibitors; tau K18 P301L Alexa594 fluorescence, heparin fibrillization; Potency, µM (doses to about 57.7 µM), without a hit: at the top dose activity change, negative = decrease; hit rate 0.93% among 280,000; note: nearly all actives have a fitted effect of over 55% in size
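Human tau K18 P301L (15 uM unlabeled, 0.24 uM Alexa 594-labeled) in 100 mM sodium acetate pH 7 with 20 uM heparin, 6 hr at 37 C. ThT 30 uM added, 1 hr ambient; Alexa 594 FP and total fluorescence read at 555/632 nm.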
Tau fibril ThT = tau fibrillization inhibition (ThT binding). P10636. recombinant tau K18 P301L (four-repeat tau fragment), heparin-induced fibrillization, ThT fluorescence. Potency, µM (highest dose often 57.4 µM), without a hit: at the highest dose activity, negative = inhibition, most hits filed as inhibitors. hit rate 2.1% among 270,000. AID 1460; note: nearly all actives have a fitted effect of over 55% in size
Target sequence (P10636 561-689 P618L limits assumed): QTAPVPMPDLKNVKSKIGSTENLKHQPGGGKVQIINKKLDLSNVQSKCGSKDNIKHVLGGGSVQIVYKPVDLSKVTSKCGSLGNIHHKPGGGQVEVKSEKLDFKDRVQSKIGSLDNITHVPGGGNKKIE
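Tau K18 P301L fragment (15 uM unlabeled plus 0.24 uM Alexa 594-labeled) in 100 mM sodium acetate pH 7 with compound, fibrillization induced by 20 uM heparin for 6 hr at 37 C. Thioflavin T (30 uM) added, fluorescence read after 1 hr (ex 450, em 510 nm).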
GoLoco inh red = RGS12 GoLoco-Gai1 interaction inhibition | Gai1:RGS12 GoLoco peptide FP, rhodamine, 10 min | Potency, µM (highest dose often 61.6 µM), without a hit: at the top dose activity, negative = inhibition, usual class: inhibitors | hit rate 0.44% among 230,000; active = well fitted inhibition curve with a large enough effect, not every such curve was filed as active; inactive = no such curve, though single readings can be large or run the other way; note: nearly all actives have a fitted effect of over 30% in size
Tau FP inhib = inhibitors of human tau fibril formation | P10636 | K18 P301L tau heparin fibrillization, Alexa594 FP, 6 h | Potency, µM (top dose mostly 57.7 µM), inactives show top-dose activity, negative = inhibition, actives largely listed as inhibitors | hit rate 0.39% among 280,000; note: nearly all actives have a fitted effect of over 55% in size
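Quantitative HTS format: compounds meet 15 uM recombinant K18 P301L tau and Alexa 594-tau tracer in 100 mM sodium acetate pH 7; 20 uM heparin triggers fibrillization at 37 C over 6 hr; FP gives the signal.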
Numbers without * were called inactive; ? = inconclusive; . = no result given; [ ] = another dose, or the depositor's remark. Unless noted, calls come from the whole dose curve; as a rule, active = well fitted curve in the direction sought with a large enough effect; inconclusive = small, poorly fitted or top-dose-only effect, or another doubt; inactive = no such curve, though single readings can be large; an effect the other way counts as inactive or inconclusive. Unless noted, % is set by controls: 0 for no effect and ±100 for the full control effect; potency is the fitted concentration of half-maximal effect.

SMILES	TRb-SRC2 inh	TR SRC2 fluor cs	Tau fluor counter	Tau fibril ThT	GoLoco inh red	Tau FP inhib
CCC(O)OCCCOC (stereo unspecified)	-5%[201 µM]	-1%[201 µM]	.	.	.	.
Cc1ccc2nc(SCC(=O)Nc3ccc4c(c3)CCC4)[nH]c2c1	0%	-1%	6%	?	87%	2%
CCOC(=O)c1ccc(NC(=O)Nc2ccc3snnc3c2)cc1	5%	-5%	-25%	4%	.	11µM*
N#C/C(=C(/O)c1ccc([N+](=O)[O-])o1)c1nc2ccccc2[nH]1	-1%	-2%	?	7.1µM*	2%	5%
Nc1[nH]c(=O)nc2c1ncn2[C@H]1O[C@@H](CO)[C@@H](O)[C@@H]1O	.	.	.	.	-1%[14.2 µM]	.
Clc1ccc2[nH]c3c(c2c1)CCc1cn[nH]c1-3	2%	-2%	8.9µM*[quencher]	?	-3%	-13%
Clc1ccc(CSCCc2ccncc2)cc1Cl	.	.	.	.	4%[14.2 µM]	.
COC(=O)N1C(c2ccccc2)=Cc2ccccc2C1CC(C)=O (stereo unspecified)	4%[11.2 µM]	-3%[11.2 µM]	7%[11.6 µM]	9%[11.5 µM]	4%[14.2 µM]	1%[11.6 µM]
O=C(O)CC/C(=N\Nc1ccc(S(=O)(=O)N2CCCC2)cc1[N+](=O)[O-])c1cccs1	-7%	-8%	-17%	32µM*	-5%	8%
Cc1cccc(C)c1Nc1c(-c2ccc(O)cc2)nc2sccn12	1%	3%	?	?	.	11%
CCc1cccc2c1NC1(CCCC1)CC2C (stereo unspecified)	28µM*	?	-22%	?	16%	-10%
CCS(=O)(=O)c1ccc2oc(Nc3ccc(C(C)C)cc3)nc2c1	0%	-10%	?	40µM*	-14%	?
COC/C=C/C1=CC2=CC(=O)C(C)(OC(=O)C3CCCC3)C(=O)C2=CO1 (stereo unspecified)	5%	-2%	?	25µM*	16%	10µM*
O=C(NNc1ccccc1Br)C(O)(c1cccc(C(F)(F)F)c1)c1cccc(C(F)(F)F)c1	-4%	-1%	?	1%	10%	?
Cc1ccc(N=Nc2ccc(C)cc2NC(=O)Nc2ccccc2F)cc1	11%	-1%	?	1.3µM*	7%	-9%
COc1ccc(-c2nc3cncnc3n(-c3ccccc3)c2=O)cc1	.	.	.	.	20%	.
Cc1c(-c2ccccc2)oc2nc3c(c(=O)n(C)c(=O)n3C)n12	8%	0%	0%	-8%	-11%	7%
C=CC(C)(O)CC1[C@@]2(C)CCCC(C)(C)C2CC[C@]1(C)O (stereo partly specified)	4%	2%	-12%	-7%	4%	0%
COc1cc(C(=O)Nc2ccc(S(=O)(=O)N(C)c3ccccc3)cc2)cc(OC)c1OC	4%	5%	?	-7%	-8%	?
Cc1c(Cl)sn(-c2ccc(Cl)cc2)c1=O	5%	1%	-20%	14µM*	14µM*	?
COc1ccc(Nc2nc(-c3ccc(C)cc3)nc3ccccc23)c(OC)c1	3%	-3%	7.9µM*[quencher]	?	.	-1%
Cn1c(=O)c2c(nc(N/N=C/c3cccnc3)n2Cc2ccccc2)n(C)c1=O	1%	-3%	-24%	-16%	5%	-5%
COC(=O)\C(C(C)=O)=C(/C=C/C=C/C=C/N(C)C)N(C)C	-15%	9%	-24%	16µM*	142%	?
CCCC1=[N+](CC(=O)c2ccccc2)CCn2c(C)ccc21	-2%	6%	-4%	-11%	13%	-1%
Cc1ccccc1NC(=O)CSCn1nnc2c(=O)[nH]c(Cc3ccc(F)cc3)nc21	0%	-7%	-10%	-7%	.	-2%
SMILES	TRb-SRC2 inh	TR SRC2 fluor cs	Tau fluor counter	Tau fibril ThT	GoLoco inh red	Tau FP inhib
C[c-]1[c-](C)[c-](C)[c-](C)[c-]1C.[Fe].c1cc2nccc(N3CCCC3)[c-]2c1 (stereo unspecified)	-6%	-2%	?	32µM*	-7%	?
Cc1c(N=C2C=CC(=O)c3ccccc32)c(=O)n(-c2ccccc2)n1C	-25%	-23%	4.5µM*[quencher]	2.2µM*	-1%	7.9µM*
COc1ccccc1CNc1nc(-c2cccc(NS(C)(=O)=O)c2)nc2ccccc12	.	.	.	.	11%	.
Cc1cc(N=Nc2ccccc2C(=O)O)c(C)c(C)c1O	19%	?	?	0.89µM*	124%	1%
O=C(Nc1cccc(-c2nc3ccccc3s2)c1)c1cccs1	5%	-3%	?	?	6%	22µM*
CCn1c(=O)c2sccc2n2c(CCCC(=O)N3CCN(c4ccccc4OC)CC3)nnc12	-6%	0%	-11%	-6%	.	-1%
CCc1oc2ccccc2c1C(=O)c1cc(I)c(O)c(I)c1	15%	-15%	.	.	-2%	.
CCCCCCCn1ccc(=N)cc1	-8%	-1%	-9%	-4%	16µM*	-11%
O=C(Nc1cccc(Cl)c1)Nc1csc([N+](=O)[O-])c1	-3%	-3%	8.9µM*[quencher]	16µM*	4%	?
Cc1[nH]c2ccc(Br)cc2c1CCNC(=O)c1cc2ccccc2oc1=O	4%	-15%	?	?	.	?
CCN(CC)c1ccc(/C=C2/C(=O)c3ccc(C(=O)O)cc3C2=O)cc1	29%	?	-11%	3.2µM*	26%	?
CCOc1nc(NC(=O)NS(=O)(=O)Oc2cccc(F)c2)nc(-c2ccccc2)n1	3%	-1%	-6%	-8%	.	-1%
O=C(Nc1ccc(Cl)c(S(=O)(=O)Nc2ccccc2Cl)c1)c1cccs1	0%	-1%	25µM*[quencher]	-6%	2%	?
O=C(O)[C@H]1CCc2ccc3ccccc3c2[C@H]1c1cccc2ccccc12	.	.	.	.	8%[14.2 µM]	.
Oc1ccc(Nc2nc(-c3ccc(O)cc3)cs2)cc1	21%	?	14µM*[quencher]	6.3µM*	-3%	2%
CN(C)S(=O)(=O)c1cccc(NC(=S)N/N=C/c2ccc(O)c(O)c2O)c1	3%	-6%	13µM*[quencher]	3.2µM*	-16%	7.1µM*
COC(=O)N1[C@H](C)C=C[C@]1(Cc1ccccc1)C(=O)NCc1ccc(N(C)C)cc1	-7%	-4%	-23%	-18%	-6%	-10%
COc1ccc2c(c1)-c1c(ssc1=S)C(C)(C)N2	4%	-5%	16µM*[quencher]	14µM*	-9%	-10%
COc1ccc(-c2nnc(-c3cc4ccccc4oc3=O)o2)cc1	11%	-2%	-8%	-2%	-10%	4%
C=C(C)C(=O)OCC(CC)(COC(=O)C(=C)C)COC(=O)C(=C)C	8%[201 µM]	-1%[201 µM]	.	.	.	.
